# Tau FP inhib – inhibitors of human tau fibril formation | K18 P301L tau heparin fibrillization, Alexa594 FP, 6 h | Potency, µM (titrated, usually from 57.7 µM), for inactives: at the top dose activity, negative = inhibition, hits mostly inhibitors | actives 0.39% (n = 280,000) | AID 1468; further: nearly all actives have a fitted effect of over 55% in size
# Target sequence (P10636 561-689 P618L limits assumed): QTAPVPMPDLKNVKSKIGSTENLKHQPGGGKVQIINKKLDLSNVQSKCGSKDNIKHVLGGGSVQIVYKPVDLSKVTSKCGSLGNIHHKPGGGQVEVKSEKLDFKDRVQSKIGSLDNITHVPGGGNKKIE
#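 Quantitative HTS format: compounds meet 15 uM recombinant K18 P301L tau and Alexa 594-tau tracer in 100 mM sodium acetate pH 7; 20 uM heparin triggers fibrillization at 37 C over 6 hr; FP gives the signal.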
# Tau fluor cs – counter-screen for tau fibril formation inhibitors; actives 0.93% (n = 280,000); tau K18 P301L Alexa594 fluorescence, heparin fibrillization; AID 1463; Potency, µM (titrated, usually from 57.7 µM), inactives show top-dose activity change, negative = decrease; further: nearly all actives have a fitted effect of over 55% in size
#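 Human K18 P301L tau (15 uM unlabeled plus 0.24 uM Alexa 594-labeled, final) in 100 mM sodium acetate pH 7 was mixed with compound and 20 uM heparin and incubated 6 hr at 37 C.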
# KinaseGlo FLuc – blocks Kinase-Glo luciferase, a counter-screen artifact; Q27757; Kinase-Glo luciferase, ATP luminescence, 8 min; Potency, µM (series often up to 38.3 µM), for inactives: top-dose activity change, negative = inhibition, actives largely listed as inhibitors; actives 0.28% (n = 200,000); AID 1379; further: nearly all actives have a fitted effect of over 60% in size
#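 Compound is pinned into ATP-containing buffer (10 uM ATP, imidazole pH 7.2, 7 mM MgCl2). Kinase-Glo luciferase reagent is then added. Light output is recorded following an 8-min room-temperature incubation.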
# Tau ThT inhib – blocks human tau fibril formation measured by thioflavin T; Potency, µM (series often up to 57.4 µM), for inactives: top-dose activity, negative = inhibition, actives largely listed as inhibitors; P10636; recombinant tau K18 P301L (four-repeat tau fragment), heparin-induced fibrillization, ThT fluorescence; actives 2.1% (n = 270,000); further: nearly all actives have a fitted effect of over 55% in size
#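 Heparin-induced fibrillization of the P301L-mutant K18 repeat-domain fragment of human tau was followed by ThT binding in quantitative high-throughput format.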
# NPSR antagonist – antagonists of human neuropeptide S receptor cAMP signaling | actives 1% (n = 220,000) | Q6W5P4 | AID 1461 | Potency, µM (doses to about 38.3 µM), for inactives: top-dose activity change, negative = inhibition, hits mostly inhibitors | CHO-NPSR cells, cAMP TR-FRET, antagonist mode; further: nearly all actives have a fitted effect of over 50% in size
# Target sequence (Q6W5P4 whole entry, looked up): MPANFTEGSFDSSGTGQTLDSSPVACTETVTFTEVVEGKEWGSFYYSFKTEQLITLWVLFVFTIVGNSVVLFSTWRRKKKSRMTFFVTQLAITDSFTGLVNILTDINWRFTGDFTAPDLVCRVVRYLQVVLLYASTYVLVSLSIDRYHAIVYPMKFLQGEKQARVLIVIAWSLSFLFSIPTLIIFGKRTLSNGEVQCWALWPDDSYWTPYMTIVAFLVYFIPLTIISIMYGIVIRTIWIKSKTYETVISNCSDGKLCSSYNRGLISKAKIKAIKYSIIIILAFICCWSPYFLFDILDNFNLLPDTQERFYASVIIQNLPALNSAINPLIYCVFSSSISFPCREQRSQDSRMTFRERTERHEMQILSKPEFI
# Active calls of the source: *; ? = inconclusive; nt = no result shown; [ ] = remark or other dose. The list is not random: actives were taken first. Their share in the collection is about 3.3%. The call rests on the fitted dose curve; in most records, active means well fitted curve in the direction sought with a large enough effect; inconclusive means small, poorly fitted or top-dose-only effect, or another doubt; inactive means no such curve, though single readings can be large; an effect the other way counts as inactive or inconclusive. On the % scale 0 is the no-effect control and ±100 the full control effect; potency means the concentration at half of the fitted maximal effect.
SMILES,Tau FP inhib,Tau fluor cs,KinaseGlo FLuc,Tau ThT inhib,NPSR antagonist
N#C/C(=C\c1cccnc1)c1nc2c(s1)CCCC2,5.3%,-0.7%,0.8%,-16.8%,-23.7%
CCC(C(=O)NCCc1cc(OC)ccc1OC)n1nc(C)c2c(C)n(-c3ccccc3)nc2c1=O (stereo not drawn),7.3%,-1.8%,nt,-4.3%,nt
Cc1csc(NC(=O)c2sc3nc(-c4cccs4)ccc3c2N)n1,12.8%,?,-2.7%,7.94µM*,10.5%[46.1 µM]
CCOC(=O)C1=C(O)c2ccccc2C(=O)/C1=C\c1ccc(C)cc1,?,-16.2%,-4.8%,14.1µM*,-36.3%
CCN(CCCNC(=O)c1cc2cc3cc(OC)ccc3nc2s1)c1cccc(C)c1,8.8%,3.98µM*[quencher],nt,?,nt
Cc1nn2c(C)c(C(=O)NC(C)(C)C)cnc2c1-c1ccc(F)cc1,?,1.2%,nt,-1.6%,nt
C[N+](C)(C)c1ccc([C@H](N)C(=O)O)cc1,nt,nt,-5.8%[7.66 µM],nt,nt
C(=C\c1ccccn1)/c1ccccn1,-7.1%,-16.6%,nt,-14.5%,-12.6%[7.67 µM]
Oc1csc(Cc2nc(-c3ccc4ccccc4c3)cs2)n1,3.7%,12.6µM*[quencher],-7.7%,3.55µM*,-17.7%[46.1 µM]
Cc1ccc(NS(=O)(=O)c2ccc3[nH]c4c(c3c2)CCCCC4)cc1,1.5%,7.94µM*[quencher],nt,0.1%,nt
Clc1nnc(NN=C2CCCC2)c2ccccc12,-11.7%,?,-4.3%,25.1µM*,-5.0%
Oc1ccc2ccccc2c1/C=N/Nc1nnc(-c2ncc[nH]2)c2ccccc12,?,8.91µM*[quencher],-5.8%,3.98µM*,-21.6%[46.1 µM]
COc1cccc(-n2cc(C(=O)Nc3cc(C)c(Cl)cc3OC)c3ccccc3c2=O)c1,-3.6%,-8.7%,nt,1.2%,nt
O=C1OCC2OC(O)C(O)C(O)C2OC(=O)c2cc(O)c(O)c(O)c2-c2c(O)c(O)c3oc(=O)c4c(c(O)c(O)c5oc(=O)c2c3c54)-c2c1cc(O)c(O)c2O (stereo not drawn),?,?,nt,7.94µM*,9.5%
CCOC(=O)CCc1c(C)c2ccc(O)cc2oc1=O,4.6%,1.3%,1.5%,-7.7%,-4.2%[46.1 µM]
COc1ccc(C(=O)Nc2ccc3nc(N4CCCCC4)cc(C)c3c2)c(OC)c1,7.4%,?,-1.8%,?,6.3%
Cc1ccc(C(=O)c2ccccc2C(=O)OCC(=O)Nc2ccc(SC(F)F)cc2)cc1,-0.7%,-4.7%,-0.1%,-0.6%,-14.5%
CN1CCN(C2=Nc3cc(F)ccc3Cc3ccccc32)CC1,-3.7%,-3.2%,nt,3.4%,-18.8%
N=C(N)SCP(=O)(c1ccccc1)c1ccccc1,?,-3.2%,nt,?,18.8%
Cc1nc(NC(=O)/C=C/c2ccccc2)n[nH]1,?,-2.7%,-6.9%,15.8µM*,7.5%
Cc1cc(-c2ccc(Br)cc2)n[nH]1,6.4%,0.6%,1.2%,2.6%,6.7%
Cc1cc(N2CCN(C)CC2)nc2ccc(NC(=O)Nc3ccc(F)cc3F)cc12,?,15.8µM*[quencher],nt,?,nt
CCCCc1ccc(C2C(C#N)=C(N)SC(N)=C2C#N)s1,?,25.1µM*[quencher],4.5%,25.1µM*,-5.1%[46.1 µM]
COc1cc(NC(=O)CSc2nc3nc(C)c(Cc4ccc(C)cc4)c(C)n3n2)cc(OC)c1,-5.6%,-26.5%,nt,?,nt
CN(C)CCCN1CCC2(CCC(C(C)(C)C)CC2)CC1,nt,nt,-1.2%[7.66 µM],nt,nt
SMILES,Tau FP inhib,Tau fluor cs,KinaseGlo FLuc,Tau ThT inhib,NPSR antagonist
O=C(NNc1nc2ccc(F)cc2s1)c1cccc(F)c1,8.2%,-12.9%,2.6%,?,-7.5%
CCOc1ccc(-c2nc3c(c(SCC(=O)N4CCCCC4)n2)Cc2cccc(OC)c2O3)cc1,8.2%,-9.0%,nt,-11.7%,nt
Cc1cc(=Nc2ccc3c(c2)c(N)cc(C)[n+]3C)nc(N)n1C,nt,nt,-1.5%[7.66 µM],nt,nt
CCOc1ccc(CNC(=O)c2cc3ccccn3n2)cc1,-2.6%,-7.0%,nt,-10.0%,nt
O=C1NC(=S)S/C1=C\c1coc2ccc(O)cc2c1=O,-1.7%,-26.2%,nt,1.12µM*,46.0%
O=C(NCc1nc(-c2ccc(C(F)(F)F)cc2)no1)Nc1ccc(OC(F)(F)F)cc1,7.94µM*,-15.2%,nt,nt,6.0%
CCCN1C(=O)C(Cc2nc3ccccc3c(=O)n2-c2ccc(OC)cc2)c2cc(C)ccc21 (stereo not drawn),-3.7%,-14.4%,nt,-16.3%,nt
CCn1c2ccccc2c2c3ncc4cccn4c3ccc21,6.4%,-28.6%,nt,?,12.5%
CCc1cc2cc3c(cc2nc1SCC(=O)Nc1nccs1)OCO3,-9.1%,-1.6%,1.0%,-2.0%,10µM*
CCOc1ccccc1Nc1cc(-c2ccccc2)nc(C)n1,2.2%,-18.5%,nt,-11.0%,nt
CC(=O)/C(N=Nc1ccc2c(c1)OCCO2)=C(\C)O,-0.2%,-13.8%,?,10µM*,-9.5%
O=C(Nc1nc(-c2cccnc2)cs1)c1cccc([N+](=O)[O-])c1,3.6%,-7.1%,-0.3%,-7.2%,-14.1%
Cc1ccc(N2CCN(C(=O)c3c(C)oc4ncn(CC(C)C)c(=O)c34)CC2)c(C)c1,4.9%,5.4%,nt,4.5%,nt
CCOC(=O)Cc1c(C)c2ccc(N(CC)CC)cc2oc1=O,?,-28.6%,nt,14.1µM*,-15.6%[46.1 µM]
CCOc1ccc2nc(NC(=O)c3cnccn3)sc2c1,2.1%,-4.9%,nt,-9.2%,0.1%[46.1 µM]
COc1ccc(Cn2c3nc4ccccc4nc3c3c(=O)n(Cc4ccco4)c(C)nc32)cc1,-6.0%,-7.5%,-0.6%,?,-24.7%[46.1 µM]
O=[N+]([O-])c1cccc(N=Cc2sc3ccccc3c2O)c1,6.6%,-8.1%,-5.4%,?,-6.7%
O=C(/C=C/c1cccc(F)c1)c1ccc(N2CCOCC2)cc1,1.5%,?,nt,12.6µM*,?
Cc1ccc(-c2nc3cc(Cl)ccc3o2)cc1NC(=O)c1cc2ccccc2o1,-4.5%,-16.7%,nt,-14.3%,nt
COc1ccc(/C=C/C(=O)c2ccc(O)cc2O)cc1OC,-13.8%,-17.8%,-3.5%,7.08µM*,nt
CCCNc1c(F)c(F)c2c(C)c3ccccc3nc2c1F,5.5%,-23.1%,0.1%,14.1µM*,-4.0%[46.1 µM]
CCOc1ccc2c(c1)c(N=Nc1cccc(C(=O)O)c1)c(O)n2C,4.8%,3.0%,-1.4%,7.3%,-38.7%
Cc1ccc(NS(=O)(=O)c2ccc3[nH]c4c(c3c2)CCCC4)c(C)c1,14.4%,?,nt,3.9%,nt
COc1cc([C@@H]2c3cc4c(cc3[C@@H](O[C@@H]3O[C@H]5CO[C@@H](C)O[C@@H]5[C@@H](O)[C@H]3O)[C@@H]3COC(=O)[C@@H]23)OCO4)cc(OC)c1O,2.3%,6.3%,2.4%,4.1%,nt
CC(C)CN(CCCNC(=O)c1cc(-c2cccs2)nc2ccccc12)CC(C)C,?,-11.9%,nt,2.7%,nt
CC[C@@]12CCCN3CCc4c(n(c5ccccc45)[C@](O)(C(=O)OC)C1)[C@H]32,-10.1%,-5.9%,3.9%,-0.5%,nt
S=C(Nc1ccc2nsnc2c1)N1CCCC1,?,-19.1%,-28.2%,25.1µM*,?
COc1ccc(-c2cc(C(=O)Nc3cccc(C(C)=O)c3)no2)cc1OC,0.7%,-0.1%,nt,-1.2%,nt
CCC1CN(C(=O)N2CCC(C(=O)NCCCc3ccccc3)CC2)c2ccccc2O1 (stereo not drawn),13.4%,8.91µM*[quencher],nt,-19.0%,nt

# High-throughput results deposited in PubChem by National Center for Advancing Translational Sciences (NCATS).
